# Measurements published in the supplement of paper PMC11219838.
# Tested on: Caenorhabditis elegans dauer (daf-2(e1370))
# Experiment: proportion of mobile C. elegans dauer larvae relative to DMSO control (fraction of DMSO control); higher = more viable, less nematicidal, active = 0.63 or less; extreme values may be limits of the assay
# Conditions: 60 µM; 5 days; temperature: 20 °C
# Experimental: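 DODA library (846 commercial 1,3,4- and 1,2,4-oxadiazole compounds plus commercial nematicide controls) screened at a single dose of 60 µM (0.6% DMSO) in 96-well plates, two biological replicates. Read-outs: C. elegans N2 L1 survival/reproduction score at day 6, 20 °C (0: 0-10 worms, 1: 11-20, 2: 21-50, 3: >50, 4: overgrown/starved). C. elegans daf-2 dauer, D. dipsaci and M. hapla J2 mobility at day 5, 20 °C, and P. penetrans mobility at day 5, 20 °C, each relative to DMSO controls. M. hapla egg hatching at day 12, 25 °C, relative to the mean of 8 DMSO wells on the same plate.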
row,SMILES,proportion of mobile C. elegans dauer larvae
1,c1ccc(COc2cccc(-c3nc(-c4ccccn4)no3)c2)cc1,1 (inactive)
2,COC(=O)c1ccc(CSc2nnc(-c3ccncc3)o2)cc1,1 (inactive)
3,COc1ccccc1-c1nc(-c2ccccc2)no1,1 (inactive)
4,Cc1ccc(-c2noc(C3CCCCC3)n2)cc1,1 (inactive)
5,O=C(CSc1nnc(-c2ccccc2)o1)c1ccc(Br)cc1,1 (inactive)
6,COc1ccc(Cl)cc1-c1nc(-c2ccccc2C)no1,1 (inactive)
7,CC(Oc1ccc(Br)cc1)c1nc(-c2ccncc2)no1 (stereo not given),0 (active)
8,COc1ccc(-c2noc(-c3ccc(C)cc3Cl)n2)cc1,1 (inactive)
9,COc1ccc(-c2noc(-c3ccc(Br)cc3)n2)cc1,1 (inactive)
10,O=C(c1ccccc1-c1nc(-c2ccccc2)no1)N1CCCCC1,1 (inactive)
11,COc1ccc(-c2nnc(SCC(=O)Nc3ccc(Cl)c(Br)c3)o2)cc1,1 (inactive)
12,CCOc1nc(-c2ccccc2)ccc1-c1noc(-c2cccc(C)c2)n1,1 (inactive)
13,COc1ccccc1-c1nc(-c2cccc(Br)c2)no1,1 (inactive)
14,O=C(CSc1nnc(-c2cccc(Br)c2)o1)N1CCCCC1,1 (inactive)
15,CCc1nc(-c2ccc(-c3ccccc3)nc2OC)no1,1 (inactive)
16,COc1ccc(-c2noc(COc3ccccc3Cl)n2)cc1,1 (inactive)
17,Clc1cc(Br)ccc1OCc1nc(-c2cccnc2)no1,1 (inactive)
18,O=C(Nc1ccccc1-c1nc(-c2ccncc2)no1)c1cccc(Cl)c1,1 (inactive)
19,Fc1cccc(Cl)c1CSc1nnc(-c2ccccc2Cl)o1,1 (inactive)
20,Cc1ccccc1-c1nnc(SCc2ccccc2Cl)o1,1 (inactive)

row,SMILES,proportion of mobile C. elegans dauer larvae
1,COc1ccc(-c2nnc(SCc3csc(N)n3)o2)cc1,1 (inactive)
2,O=C(CSc1nnc(-c2ccc(Cl)cc2)o1)Nc1ccc(F)cc1,1 (inactive)
3,CCOc1ccccc1-c1nc(-c2ccc(NC(=O)c3ccncc3)cc2)no1,1 (inactive)
4,Brc1cccc(-c2nc(-c3ccccc3)no2)c1,1 (inactive)
5,Clc1ccc(-c2noc(COc3ccccc3Cl)n2)cc1,1 (inactive)
6,Brc1ccccc1-c1nc(-c2ccccn2)no1,0.738 (inactive)
7,c1ccc(OCc2nc(-c3cccs3)no2)cc1,0.0278 (active)
8,COc1ccc(-c2noc(-c3ccc(C)c(C)c3)n2)cc1,1 (inactive)
9,Clc1ccc(-c2noc(-c3ccccc3Br)n2)cc1,1 (inactive)
10,Cc1cccc(-c2noc(-c3ccc(C)cc3Cl)n2)c1,1 (inactive)
11,Clc1cccc(-c2nc(-c3cccnc3)no2)c1,1 (inactive)
12,COc1ccc(Cl)cc1-c1noc(-c2ccccc2)n1,1 (inactive)
13,Cc1ccc(-c2noc(COc3ccccc3C)n2)cc1,1 (inactive)
14,CCCC(=O)Nc1ccccc1-c1nc(-c2ccncc2)no1,1 (inactive)
15,Cc1ccccc1OCc1nc(-c2ccc(Cl)cc2)no1,1 (inactive)
16,CC(C)(C)C(=O)CSc1nnc(-c2ccc(Cl)cc2Cl)o1,1 (inactive)
17,Cc1cc(OCc2nc(-c3ccc(NC(=O)c4ccc5c(c4)OCO5)cc3)no2)ccc1Cl,1 (inactive)
18,COc1ccc(-c2noc(COc3ccc(Cl)cc3)n2)cc1,1 (inactive)
19,Cc1ccc(-c2noc(-c3ccc(Br)cc3)n2)cc1,1 (inactive)
20,Cc1ccc(-c2noc(-c3cccc(C)c3)n2)cc1,0.557 (active)
